# Source: PubChem
# A selection: hits, their analogues and other compounds. The true share with any hit is near 8%.
# KB-V1 cytotox: kills drug-selected multidrug resistant KB-V1 cells. AID 1347076. 3.4% of 400,000 active. Potency, µM (top dose mostly 46.1 µM), usual class: cytotoxic. KB-V1 MDR cells viability, CellTiter-Glo, 72 h; also: % is scaled to controls: 0 for no effect and ±100 for the full control effect; nearly all actives have a fitted effect of over 60% in size
#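 Potencies derive from concentration-effect curves fitted to normalized luminescence (CellTiter-Glo) of KB-V1 cells treated for 72 h at 37 degrees C in phenol-red-free DMEM containing 10% FBS.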
# KB-3-1 cytotox: KB-3-1 parental cell cytotoxicity; KB-3-1 viability, CellTiter-Glo ATP luminescence, 72 h; Potency, µM (highest dose often 46.1 µM), usual class: cytotoxic; 1.4% of 400,000 active; also: % is scaled to controls: 0 for no effect and ±100 for the full control effect; nearly all actives have a fitted effect of over 60% in size
#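 Luminescent ATP read-out (CellTiter-Glo) measures survival of drug-naive KB-3-1 cells after 72 h compound exposure at 37 °C. Titration series was screened from lowest to highest concentration, with DMSO vehicle plates as background controls.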
# MCF10A rerep: induces DNA re-replication in MCF 10a normal breast cells. MCF 10A DNA re-replication, Hoechst nuclear intensity, 48 h. Potency, µM (top dose mostly 46.1 µM), for inactives: at the top dose activity, positive = re-replication, usual class: activators. 2.9% of 350,000 active. AID 624296; also: % of control where 0% means no effect; nearly all actives have a fitted effect of over 50% in size
# HT1080 IDH1KD tx: toxicity to HT-1080 IDH1 knockdown cells (counter line) | Potency, µM (highest dose often 46.1 µM), for inactives: at the top dose activity, negative = toxicity, usual class: cytotoxic | AID 686971 | 2% of 360,000 active | HT-1080 IDH1 knockdown viability, ATP luminescence, 48 h;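 also: 0% = DMSO wells and -100% = cell-free medium wells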
#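 Cytotoxicity counter-line: IDH1KD HT-1080, 48 h, CellTiter-Glo. Curves classed by r2, magnitude and activity.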
# SW480 rerep: induces DNA re-replication in SW480 colon adenocarcinoma cells | AID 624297 | Potency, µM (titrated, usually from 46.1 µM), without a hit: at the highest dose re-replication activation, usual class: activators | SW480 DNA re-replication, Hoechst DNA content imaging, 48 h | 1.8% of 340,000 active; also: % of control where 0% means no effect; nearly all actives have a fitted effect of over 55% in size
#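 Image-based read-out: total Hoechst fluorescence of nuclei (405 nm excitation, 500-530 nm emission), with hits raising the fraction of high-intensity nuclei. SW480 colon cells incubated 48 hr with compounds at 37 C.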
# HT1080-NT tox: kills 2HG-producing HT-1080-NT fibrosarcoma cells. HT-1080-NT fibrosarcoma viability, CellTiter-Glo ATP luminescence, 48 h. Potency, µM (titrated, usually from 46.1 µM), for inactives: top-dose activity, negative = less viability, most hits filed as cytotoxic. 1.6% of 360,000 active. AID 686970;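 also: NT is the 2HG producing partner of a matched IDH1 knockdown line; 0% = DMSO-treated cells and -100% = media-only wells without cells; nearly all actives have a fitted effect of over 55% in size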
#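 HT-1080-NT fibrosarcoma cells (2HG-overproducing), 750 cells/well in RPMI with 5% FBS, dosed after 2 h and incubated 48 h at 37C. CellTiter-Glo luminescence normalized to DMSO and no-cell wells; concentration-response curves fitted and classed.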
# Starred values were filed as active, the others as inactive; i = inactive; ? = inconclusive; / = no result shown; [ ] = dose if it differs, or a comment. Calls follow the shape of the dose curve; as a rule, active = well fitted curve in the direction sought with a large enough effect; inconclusive = small, poorly fitted or top-dose-only effect, or another doubt; inactive = no such curve, though single readings can be large; an effect the other way counts as inactive or inconclusive. Potency is read from the fitted curve at half-maximal effect.
SMILES,KB-V1 cytotox,KB-3-1 cytotox,MCF10A rerep,HT1080 IDH1KD tx,SW480 rerep,HT1080-NT tox
CCN(CC)c1nc(N)c(C#N)c(CC#N)c1C#N,?,i,?,2%,-26%,-4%
Cc1ccc2nc(-c3cccc(-c4cccc(Cl)c4)c3)c(NCc3ccccc3)n2c1,?,i,7.3µM*,?,22%[9.22 µM],?
COc1ccc(C2NC(=S)NC(C)=C2C(=O)c2ccccc2)cc1OC (stereo not drawn),13µM*,?,?,8%,23µM*,2%
CCN(CC)CCCN(C(=O)c1ccc(F)cc1)c1nc(-c2ccc(OC)cc2)cs1,i,i,7%,23µM*,4%,?
Cc1cccc(C(=O)Nc2ccccc2C(=O)OCc2c(C)noc2C)c1,3.3µM*,i,12%,-1%,11%,9%
CC(C)(C)N1CC(OC(N)=O)C1,i,?,6%,10%,-10%,9%
CCOc1ccc2[nH]c3c(N4CCc5ccccc5C4)ncnc3c2c1,12µM*,?,9.2µM*,10µM*,?,18µM*
Cn1c(NCC2CCCCC2)nc2cc(-c3ccsc3)sc2c1=O,i,18µM*,/,0%,/,19%
COc1ccc(C2c3ccc(O)cc3Oc3ncn4nc(-c5cccnc5)nc4c32)cc1OC (stereo not drawn),i,?,0%,15µM*,?,16µM*
OC(COc1ccccc1)CN1CCN(Cc2ccc3c(c2)OCO3)CC1 (stereo not drawn),i,i,6%,5%,-7%,4%
Cc1cnc(C(=O)Nc2ccc(N3CCN(C(=O)OC(C)(C)C)CC3)cc2)cn1,i,5.8µM*,?,?,?,?
CCCNC(=O)c1c(O)c2cccc3c2n(c1=O)CCC3,i,i,0%,4%,-21%,-2%
COc1ccc(CNC(=O)c2sc(=O)n(Cc3cc(Cl)ccc3OC)c2C)cc1,?,i,/,-1%,/,-4%
CSc1ccc(C2C(C#N)=C(N)Oc3c2ccc(=O)c2c(C)oc(C)c32)cc1 (stereo not drawn),i,i,18µM*,?,10%,?
COc1ccc(N2CCN(C(=O)Cc3ccc(Br)cc3)CC2)cc1,21µM*,i,8%,-1%,-8%,-8%
O=C(Nc1ncc2c(n1)CC(c1ccccc1)CC2=O)c1ccco1 (stereo not drawn),i,i,1%,5%,2%,-7%
Nc1ccccc1-c1nc2ccccc2s1,i,i,16µM*,-14%,?,-17%
N#CC1=C2SCC(O)(c3ccccc3)N2C(=O)CC1c1ccccc1F (stereo not drawn),?,9.2µM*,23µM*,16µM*,?,?
O=C(CCS(=O)(=O)c1ccccc1)Nc1ncc([N+](=O)[O-])s1,?,?,4.6µM*,16µM*,7.3µM*,21µM*
Cc1cc(C(=O)N/N=C/c2ccc3ccccc3c2)n[nH]1,i,i,3%,-17%,9%,-14%
O=C(COc1ccccc1)N1CCN(c2nnc(-c3ccccc3)c3ccccc23)CC1,4.1µM*,?,9%,-23%,-1%,?
CCc1c(-c2ccccc2OC)ncn1Cc1cccc(-c2ccccc2)c1,?,13µM*,/,8.2µM*,/,15µM*
COc1cc(/C=N/Nc2snc(SC)c2C#N)cc(OC)c1OC,i,?,?,4.6µM*,-1%,?
Cc1ccc(C(=O)N2c3ccccc3N(Cc3ccccc3)C(=O)C2(C)C)cc1,6.5µM*,i,4%,?,?,-30%
O=C(COC(=O)/C=C/c1ccc([N+](=O)[O-])cc1)NC(=O)NC1CCCCC1,i,i,?,-13%,-21%,?
SMILES,KB-V1 cytotox,KB-3-1 cytotox,MCF10A rerep,HT1080 IDH1KD tx,SW480 rerep,HT1080-NT tox
c1ccc(Cn2nnc3c(N4CCCCCC4)ncnc32)cc1,i,?,?,-25%,8%,-22%
Cc1ccc(OCc2nnc(SCC(=O)N3c4ccccc4Sc4ccc(Cl)cc43)o2)cc1,8.2µM*,i,-2%,-2%,-55%,8%
O=C(c1oc(=O)c2ccccc2c1-c1ccccc1)N1CCC(O)CC1,i,i,6%,-1%,5%,-2%
Nc1nonc1-n1nnc(C(=O)N/N=C/c2ccc(Cl)cc2Cl)c1CN1CCOCC1,i,i,0%,9%,-20%,21%
CC(=O)Nc1ccc(-c2ccnc3c2CC(C(=O)Nc2ccc(C(C)C)cc2)O3)cc1 (stereo not drawn),?,i,/,-26%,/,?
O=C(O)/C=C/C(=O)NC1CCS(=O)(=O)C1 (stereo not drawn),i,i,11%,13%,-4%,17%
CCCC(NC(=O)C(C)N1CCN(S(=O)(=O)c2ccccc2)CC1)c1ccccc1 (stereo not drawn),7.3µM*,i,0%,9%,-2%,2%
C/C(=N\n1cnnc1)c1ccc(C#N)cc1,i,i,0%,-1%,-3%,1%
Cc1ccc(C(O)c2ncc(-c3ccc4ccccc4c3)[nH]2)cc1F (stereo not drawn),i,i,/,-15%,/,-19%
COc1c(Cl)cc(C(=O)NN)cc1Cl,i,i,?,2.6µM*,13µM*,2.1µM*
O=C(c1ccccc1)N(Cc1cccnc1)C1(C(=O)Nc2ccccc2)CCCCC1,10µM*,?,16%,-7%,?,3%
CC1(C)CC(=O)c2sc(NS(=O)(=O)c3ccc(Br)cc3)nc2C1,i,i,0.58µM*,4%,-31%,8%
Cc1nn(CCCC(=O)Nc2cnn(Cc3ccc(F)cc3)c2)c(C)c1[N+](=O)[O-],i,i,-2%,2%,-2%,2%
Cc1ccc(CN2CCC(c3cc(-c4cccs4)n[nH]3)CC2)cc1,?,i,?,?,10%,?
Fc1ccc(C2NC(=S)NC3=C2N2CCC3CC2)cc1 (stereo not drawn),i,i,13µM*,15%,2%,3%
c1ccc2c(c1)oc1c(N3CCN(Cc4ccc5c(c4)OCO5)CC3)ncnc12,?,?,?,-17%,0%,-25%
Cc1csc(NC(=O)c2cc3c(C)nn(Cc4ccccc4Cl)c3s2)n1,i,i,10µM*,?,?,?
COCCOC(=O)C1=C(C)NC(SCC(=O)NC(C)(C)C)=C(C#N)C1c1ccco1 (stereo not drawn),?,i,?,-3%,18%,-1%
